The structures appear in SMILES notation. Active and inactive are the calls of the source. The calls were made as follows: active = hit-call score of the fitted dose curve at least 0.9, where 1 is the maximum; inactive = score below 0.9.

For 6 compounds, outcome and AC50 results are on record in PubChem BioAssay (EPA / NIEHS).

Details in all cases: mRNA level, 48 h; actives raise or lower the signal
Read-out in experiment [1]: Heat shock 70 kDa protein 1 (HSPA1A), gene 3303
Put plainly: LTEA_HepaRG_HSPA1A: Life Technologies and Expression Analysis (LTEA) Assay for Heat shock 70 kDa protein 1 (HSPA1A) using HepaRG (AID 2283502). The method in brief:
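Cells were plated and cultured for 48 h, then switched to serum-free induction medium. Chemicals were added at eight half-log concentrations up to 100 uM for 48 h. RNA was then isolated and HSPA1A measured by qRT-PCR with bidirectional curve fitting against DMSO.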

Read-out in experiment [2]: Hypoxia-inducible factor 1-alpha (Homo sapiens) (UniProt Q16665)
Put plainly: LTEA_HepaRG_HIF1A: Life Technologies and Expression Analysis (LTEA) Assay for Hypoxia-inducible factor 1 (HIF1A) Trancription factor using HepaRG (AID 2283503). The gist of the method:
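HIF1A transcript level read by qRT-PCR (ACTB, GAPDH, POLR2A normalization) after 48 h chemical exposure of HepaRG cultures. Eight half-log concentrations, top 100 uM, 0.5% DMSO vehicle, duplicates; bidirectional curve fit against DMSO baseline.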

Read-out in experiment [3]: 3-Hydroxy-3-Methylglutaryl-CoA Synthase 2 (HMGCS2), HMGCS2 (gene 3158)
As to the kind of experiment: LTEA_HepaRG_HMGCS2: Life Technologies and Expression Analysis (LTEA) Assay for 3-Hydroxy-3-Methylglutaryl-CoA Synthase 2 (HMGCS2) using HepaRG (AID 2283504). The method in brief:
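qRT-PCR read-out of HMGCS2 transcript, normalised to three housekeeping genes, in HepaRG cells after 48 h chemical exposure. Eight-point curves from 100 uM, half-log dilutions, 0.5% DMSO vehicle; gain or loss fitted relative to DMSO baseline.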

Read-out in experiment [4]: HGF (gene 3082)
Put plainly: LTEA_HepaRG_HGF: Life Technologies and Expression Analysis (LTEA) Assay for Hepatocyte Growth Facto (HGF) using HepaRG (AID 2283505). The gist of the method:
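HepaRG, 48 h dosing, 8-pt half-log series from 100 uM in 0.5% DMSO, duplicates. Readout: TaqMan qRT-PCR of HGF mRNA, housekeeping-normalized; bidirectional curve fit vs DMSO baseline.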

Read-out in experiment [5]: Insulin Like Growth Factor 1 (IGF1), IGF1 (gene 3479)
As to the kind of experiment: LTEA_HepaRG_IGF1: Life Technologies and Expression Analysis (LTEA) Assay for Insulin Like Growth Factor 1 (IGF1) using HepaRG (AID 2283506). The method in brief: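 Cells are thawed, plated and cultured 48 h, then exposed in duplicate to chemical (highest 100 uM, half-log steps, 0.5% DMSO) for another 48 h. Total RNA is analysed by Fluidigm qRT-PCR for IGF1 expression relative to vehicle.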

Read-out in experiment [6]: Intercellular Adhesion Molecule 1 (ICAM1), ICAM1 (gene 3383)
Put plainly: LTEA_HepaRG_ICAM1: Life Technologies and Expression Analysis (LTEA) Assay for Intercellular Adhesion Molecule 1 (ICAM1) using HepaRG (AID 2283507). The gist of the method:
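HepaRG, 48 h exposure, 8-pt half-log series from 100 uM, 0.5% DMSO vehicle, duplicates. Readout: TaqMan qRT-PCR mRNA, housekeeping-normalized (ACTB/GAPDH/POLR2A). Bidirectional curve fit vs DMSO baseline.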

Read-out in experiment [7]: Insulin-like growth factor-binding protein 1 (IGFBP1), IGFBP1 (gene 3484)
As to the kind of experiment: LTEA_HepaRG_IGFBP1: Life Technologies and Expression Analysis (LTEA) Assay for Insulin-like growth factor-binding protein 1 (IGFBP1) using HepaRG (AID 2283508). The method in brief:
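qRT-PCR mRNA read-out (TaqMan, Fluidigm array), normalised to three housekeeping genes; HepaRG cells, 48 h exposure, 8-pt half-log series from 100 uM, 0.5% DMSO vehicle; bidirectional curve fit vs DMSO baseline.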

Read-out in experiment [8]: Interleukin 6 (IL6), IL6 (gene 3569)
Put plainly: LTEA_HepaRG_IL6: Life Technologies and Expression Analysis (LTEA) Assay for Interleukin 6 (IL6) using HepaRG (AID 2283509). The gist of the method:
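Transcript levels, normalized to three housekeeping genes, were quantified by qRT-PCR after 48 h chemical treatment of HepaRG cells. Eight-point half-log series from 100 uM in 0.5% DMSO, duplicates. Fitted both directions against DMSO baseline.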

Read-out in experiment [9]: Interleukin 6 Receptor (IL6R), IL6R (gene 3570)
As to the kind of experiment: LTEA_HepaRG_IL6R: Life Technologies and Expression Analysis (LTEA) Assay for Interleukin 6 Receptor (IL6R) using HepaRG (AID 2283510). The method in brief: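 Cells were thawed, plated and cultured 48 h, then medium was changed to serum-free induction medium. Chemicals were added in duplicate (100 uM top, half-log steps, 0.5% DMSO) for 48 h. Lysates were analyzed by qRT-PCR for IL6R expression.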

Read-out in experiment [10]: Potassium channel subfamily K member 1 (KCNK1), KCNK1 (gene 3775)
As to the kind of experiment: LTEA_HepaRG_KCNK1: Life Technologies and Expression Analysis (LTEA) Assay for Potassium channel subfamily K member 1 (KCNK1) using HepaRG (AID 2283511). The gist of the method: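 KCNK1 transcript measured by TaqMan qRT-PCR against three housekeeping genes, after HepaRG cells were treated 48 h with eight half-log concentrations (top 100 uM, 0.5% DMSO). Curves fitted bidirectionally relative to vehicle.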

Read-out in experiment [11]: Keratin 19 (KRT19), KRT19 (gene 3880)
Put plainly: LTEA_HepaRG_KRT19: Life Technologies and Expression Analysis (LTEA) Assay for Keratin 19 (KRT19) using HepaRG (AID 2283512). The gist of the method: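 HepaRG, 48 h chemical exposure, 8-pt half-log CRC from 100 uM, 0.5% DMSO vehicle, duplicates. Readout: TaqMan qRT-PCR of KRT19 mRNA, housekeeping-normalized (ACTB/GAPDH/POLR2A). Bidirectional fit vs DMSO baseline.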

Read-out in experiment [12]: JUN Transcription Factor, JUN (gene 3725)
Put plainly: LTEA_HepaRG_JUN: Life Technologies and Expression Analysis (LTEA) Assay for JUN Transcription Factor using HepaRG (AID 2283513). The method in brief: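 Read-out is JUN transcript level by TaqMan qRT-PCR, normalized to ACTB, GAPDH and POLR2A, after 48 h chemical treatment of HepaRG cells. Concentration-response spanned eight half-log points up to 100 uM in 0.5% DMSO.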

Read-out in experiment [13]: Lipase C (LIPC), LIPC (gene 3990)
As to the kind of experiment: LTEA_HepaRG_LIPC: Life Technologies and Expression Analysis (LTEA) Assay for Lipase C (LIPC) using HepaRG (AID 2283514). The gist of the method: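 LIPC expression was quantified by qRT-PCR against three housekeeping genes (ACTB, GAPDH, POLR2A). Differentiated human HepaRG cells received eight half-log doses (top 100 uM, 0.5% DMSO) in duplicate for 48 h; fitting bidirectional relative to DMSO.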

Read-out in experiment [14]: Lipoprotein lipase (LPL), LPL (gene 4023)
Put plainly: LTEA_HepaRG_LPL: Life Technologies and Expression Analysis (LTEA) Assay for Lipoprotein lipase (LPL) using HepaRG (AID 2283515). The method in brief: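 LPL transcript levels quantified by TaqMan qRT-PCR against three housekeeping genes after 48 h chemical treatment of HepaRG cells. Eight-point half-log series from 100 uM in 0.5% DMSO, tested in duplicate; bidirectional fitting versus vehicle.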

Read-out in experiment [15]: MicroRNA 122 (MIR122), gene 406906
Put plainly: LTEA_HepaRG_MIR122: Life Technologies and Expression Analysis (LTEA) Assay for MicroRNA 122 (MIR122) using HepaRG (AID 2283516). Also: the transcript read is the microRNA miR-122. The method in brief:
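Human liver HepaRG cultures receive test chemicals for 48 h at eight half-log concentrations from 100 uM. Expression is quantified by qRT-PCR with ACTB/GAPDH/POLR2A normalization and fitted bidirectionally against 0.5% DMSO.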

Read-out in experiment [16]: matrix metalloproteinase-10 (MMP10), MMP10 (gene 4319)
As to the kind of experiment: LTEA_HepaRG_MMP10: Life Technologies and Expression Analysis (LTEA) Assay for matrix metalloproteinase-10 (MMP10) using HepaRG (AID 2283517). The gist of the method: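 Expression measured by TaqMan qRT-PCR with ACTB/GAPDH/POLR2A normalisation after 48 h chemical exposure of HepaRG cells. Eight half-log concentrations, top 100 uM, 0.5% DMSO vehicle, duplicates; gain or loss fitted against vehicle.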

Read-out in experiment [17]: MYC, MYC (gene 4609)
As to the kind of experiment: LTEA_HepaRG_MYC: Life Technologies and Expression Analysis (LTEA) Assay for MYC using HepaRG (AID 2283518). The method in brief:
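qRT-PCR read-out of MYC transcript (Fluidigm TaqMan, housekeeping-normalized) after 48 h chemical exposure of HepaRG cells; eight concentrations, top 100 uM, half-log steps. Bidirectional curve fitting against 0.5% DMSO vehicle baseline.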

Read-out in experiment [18]: matrix metalloproteinase-3 (MMP3), MMP3 (gene 4314)
As to the kind of experiment: LTEA_HepaRG_MMP3: Life Technologies and Expression Analysis (LTEA) Assay for matrix metalloproteinase-3 (MMP3) using HepaRG (AID 2283519). The gist of the method:
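Fluidigm-based TaqMan qRT-PCR, normalized to ACTB, GAPDH and POLR2A and fitted bidirectionally versus 0.5% DMSO, measured transcript levels. Treatment: duplicate 48 h exposures of HepaRG cells, ~100,000/well, to eight half-log concentrations topping at 100 uM.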

Read-out in experiment [19]: Paternally Expressed 10 (PEG10), PEG10 (gene 23089)
Put plainly: LTEA_HepaRG_PEG10: Life Technologies and Expression Analysis (LTEA) Assay for Paternally Expressed 10 (PEG10) using HepaRG (AID 2283520).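 As to AC50: PEG10 transcript by qRT-PCR normalised to ACTB GAPDH and POLR2A.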 The gist of the method:
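Human HepaRG cultures are dosed for 48 h across an eight-point half-log series starting at 100 uM, with 0.5% DMSO as vehicle and baseline. Gain or loss of PEG10 transcript is measured by qRT-PCR and fitted in both directions.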

Read-out in experiment [20]: Nuclear factor NF-kappa-B p105 subunit (Homo sapiens) (UniProt P19838)
Put plainly: LTEA_HepaRG_NFKB1: Life Technologies and Expression Analysis (LTEA) Assay for Nuclear Factor Kappa B Subunit 1 (NFKB1) using HepaRG (AID 2283521).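 Also: TaqMan qRT-PCR transcript normalised to ACTB GAPDH and POLR2A housekeeping genes.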 The gist of the method:
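Differentiated human HepaRG cells were exposed for 48 h in serum-free induction medium to eight concentrations (top 100 uM, half-log steps, 0.5% DMSO), in duplicate. NFKB1 mRNA was measured by TaqMan qRT-PCR, normalized to ACTB/GAPDH/POLR2A, and fitted bidirectionally against DMSO.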

Chain of Hypoxia-inducible factor 1-alpha (Homo sapiens) (Q16665 whole entry, looked up): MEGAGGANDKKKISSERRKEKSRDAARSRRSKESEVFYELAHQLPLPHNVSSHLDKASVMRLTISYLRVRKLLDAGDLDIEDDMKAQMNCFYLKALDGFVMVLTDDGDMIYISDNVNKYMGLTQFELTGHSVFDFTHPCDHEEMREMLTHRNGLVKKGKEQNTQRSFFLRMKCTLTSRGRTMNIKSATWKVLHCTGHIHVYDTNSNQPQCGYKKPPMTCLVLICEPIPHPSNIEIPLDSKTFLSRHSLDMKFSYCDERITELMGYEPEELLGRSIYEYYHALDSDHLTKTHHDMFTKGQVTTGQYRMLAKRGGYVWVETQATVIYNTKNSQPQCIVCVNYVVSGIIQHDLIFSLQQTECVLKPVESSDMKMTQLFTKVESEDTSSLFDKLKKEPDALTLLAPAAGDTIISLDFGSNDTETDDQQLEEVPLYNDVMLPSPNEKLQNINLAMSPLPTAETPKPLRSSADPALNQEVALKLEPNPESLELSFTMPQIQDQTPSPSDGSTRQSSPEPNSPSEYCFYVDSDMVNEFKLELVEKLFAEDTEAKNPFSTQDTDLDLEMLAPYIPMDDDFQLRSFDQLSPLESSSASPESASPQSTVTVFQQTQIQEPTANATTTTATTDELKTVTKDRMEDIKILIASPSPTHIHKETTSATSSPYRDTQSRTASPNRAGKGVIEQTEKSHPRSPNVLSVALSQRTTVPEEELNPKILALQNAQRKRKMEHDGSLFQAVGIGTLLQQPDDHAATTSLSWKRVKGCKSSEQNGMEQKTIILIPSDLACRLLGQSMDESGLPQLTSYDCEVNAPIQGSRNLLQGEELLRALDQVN
Chain of Nuclear factor NF-kappa-B p105 subunit (Homo sapiens) (P19838 whole entry, looked up): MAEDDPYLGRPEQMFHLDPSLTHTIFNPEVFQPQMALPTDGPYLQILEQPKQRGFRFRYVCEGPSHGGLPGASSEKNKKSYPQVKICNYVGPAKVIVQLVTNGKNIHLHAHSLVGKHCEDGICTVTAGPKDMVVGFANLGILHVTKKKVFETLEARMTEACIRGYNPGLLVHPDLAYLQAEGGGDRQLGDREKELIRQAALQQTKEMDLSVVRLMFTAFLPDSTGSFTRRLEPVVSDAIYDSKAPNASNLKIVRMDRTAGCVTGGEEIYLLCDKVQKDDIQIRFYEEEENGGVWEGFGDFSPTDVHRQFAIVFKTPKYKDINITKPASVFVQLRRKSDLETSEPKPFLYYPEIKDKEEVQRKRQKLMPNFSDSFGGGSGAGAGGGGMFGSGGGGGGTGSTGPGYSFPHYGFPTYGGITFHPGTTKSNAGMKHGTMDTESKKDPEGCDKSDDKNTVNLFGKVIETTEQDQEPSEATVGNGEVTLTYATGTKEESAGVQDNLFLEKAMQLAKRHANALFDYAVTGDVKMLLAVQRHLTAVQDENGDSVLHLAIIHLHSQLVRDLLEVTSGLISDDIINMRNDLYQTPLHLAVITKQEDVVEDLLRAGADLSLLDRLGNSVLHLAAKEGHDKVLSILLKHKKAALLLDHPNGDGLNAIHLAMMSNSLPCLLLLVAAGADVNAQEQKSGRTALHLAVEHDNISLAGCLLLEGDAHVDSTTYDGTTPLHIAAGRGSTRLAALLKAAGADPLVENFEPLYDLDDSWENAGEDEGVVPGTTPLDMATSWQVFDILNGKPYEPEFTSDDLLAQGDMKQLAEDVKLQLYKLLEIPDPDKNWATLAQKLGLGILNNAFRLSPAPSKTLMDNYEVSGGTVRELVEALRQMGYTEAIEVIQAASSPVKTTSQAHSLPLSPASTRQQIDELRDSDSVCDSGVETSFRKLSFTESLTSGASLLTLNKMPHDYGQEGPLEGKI

Turning to `CCCOc1nn(C(=O)NS(=O)(=O)c2ccccc2C(=O)OC)c(=O)n1C`, the compound was classed as inactive in [1], in experiment [2], in experiment [3], in [4], in experiment [5] and in experiment [6]. The outcome in [7], in [8], in experiment [9], in experiment [10], in experiment [11] and in experiment [12] was inactive. The call in [13], in experiment [14], in experiment [15], in experiment [16], in [17] and in experiment [18] was inactive. In addition, the outcome in experiment [19] and in experiment [20] was inactive.
Consider `C[N+]1(C)CCCCC1`, for which the compound was called inactive in experiment [1], in experiment [2], in experiment [3], in experiment [4], in experiment [5] and in [6]. The result in experiment [7], in experiment [8], in [9], in experiment [10], in experiment [11] and in experiment [13] was inactive. Further, the compound was classed as inactive in experiment [14], in [15], in experiment [16], in [17], in experiment [18] and in [19]. The compound was called inactive in experiment [20].
Consider `CCCCN(CC)c1c([N+](=O)[O-])cc(C(F)(F)F)cc1[N+](=O)[O-]`, for which the compound was classed as inactive in experiment [1], in experiment [2], in experiment [3], in experiment [4], in experiment [5] and in experiment [6]. For the same compound, the call in [8], in experiment [9], in experiment [10], in experiment [11], in [12] and in [13] was inactive. Also, the compound was classed as inactive in experiment [14], in [15], in experiment [16], in [17], in experiment [18] and in experiment [19]. For the same compound, the compound was classed as inactive in [20].
Consider `CSc1nnc(C(C)(C)C)c(=O)n1N`, for which the compound was classed as inactive in [1], in [2], in experiment [3], in experiment [4], in experiment [5] and in experiment [6]. For the same compound, the compound was classed as inactive in experiment [7], in experiment [8], in experiment [9], in experiment [10], in [11] and in [13]. Moreover, the compound was classed as inactive in experiment [14], in experiment [15], in experiment [16], in experiment [17], in experiment [18] and in experiment [19]. Moreover, in [20], the call was inactive.
Broadly, the AC50 is the concentration giving half of the maximal activity seen. For `CCc1cccc(CC)c1N(COC)C(=O)CCl`, the outcome in experiment [1], in experiment [2], in experiment [3], in [4], in [5] and in experiment [6] was inactive. Also, the compound was called inactive in experiment [8], in [9], in experiment [10], in experiment [11], in [12] and in experiment [13]. For the same compound, the result in experiment [14], in experiment [15], in experiment [16], in experiment [18], in experiment [19] and in experiment [20] was inactive. Moreover, the AC50 in [7] was 32.1 µM (active).
For the compound `CCC(CC)Nc1c([N+](=O)[O-])cc(C)c(C)c1[N+](=O)[O-]`, the compound was classed as inactive in [1], in experiment [2], in [3], in experiment [4], in [6] and in [7]. Also, the compound was classed as inactive in [8], in experiment [9], in [10], in experiment [13], in experiment [14] and in [15]. Also, the call in experiment [16], in experiment [17], in [18] and in [20] was inactive. Besides, the values for the half-maximal activity concentration (AC50) in experiment [5], in experiment [11] and in [19] were 61.1 µM (active), 50 µM (active) and 50 µM (active), respectively.
